Laboratory results published in PubChem BioAssay (NCATS).
Where “and” joins values, the source holds several entries; their conditions need not be identical. Identical values can stand only once. Results filed as inconclusive are left out. Calls of active or inactive are those of the source. Calls come from the whole dose curve; as a rule, active = well fitted curve in the direction sought with a large enough effect; inconclusive = small, poorly fitted or top-dose-only effect, or another doubt; inactive = no such curve, though single readings can be large; an effect the other way counts as inactive or inconclusive.

What was measured:
[1] = qHTS assay for measurement of the activity of small molecule inhibitors on Zika virus induced Caspase-3 activity in human iPSC derived neural progenitor cells (hNPCs) (AID 1224857); note: % of control where 0% means no effect; nearly all actives have a fitted effect of over 65% in size
Summary of the method: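 hNPCs seeded 350 cells/well, cultured 16–20 h; compounds added 1 h before ZIKV (2 FFU/cell), 37 C 6 h. Caspase-Glo 3/7 luminescence after 30 min RT; % inhibition from induction scaled to uninfected (0%) and infected (100%) wells.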

[2] = qHTS assay for measurement of the activity of small molecule inhibitors on Zika virus induced Caspase-3 activity in human astrocytoma cells (AID 1224859);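 note: plate controls were ZIKV-infected untreated cells for no effect and uninfected cells for full effect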
Summary of the method: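 Luminescence read-out (Caspase-Glo 3/7, 30 min RT) of caspase activity in SNB-19 cells infected 6 h with ZIKV, 2 FFU/cell, after 1 h compound pretreatment; % inhibition from induction normalised to uninfected (0%) and infected (100%) wells.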

[3] = qHTS assay to identify small molecule inhibitors of chordoma cells - UCH-1 (AID 1259355); note: nearly all actives have a fitted effect of over 55% in size; note: potency is the fitted concentration of half-maximal effect; series mostly up to about 46 µM
Summary of the method: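 Seed 800 cells per well; incubate overnight at 37 C, 5% CO2. Add test compounds (15 concentrations), then the auranofin–topoisomerase-agent combination. Incubate 48hr, add CellTiter-Glo, wait 30min, read luminescence.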

[4] = qHTS assay to identify small molecule inhibitors of chordoma cells - UCH-2 (AID 1259356); note: series mostly up to about 46 µM; % is set by controls: 0 for no effect and ±100 for the full control effect

O=C(O)COc1nn(Cc2ccccc2)c2ccccc12
inactive: outcome [1] | outcome [2] | Potency [3] | outcome [4]

CCOc1nc2cccc(C(=O)O)c2n1Cc1ccc(-c2ccccc2-c2nn[nH]n2)cc1
inactive: outcome [1] | outcome [2] | Potency [3] | outcome [4]

Oc1ccc(C(O)CNCCCCCCNCC(O)c2ccc(O)c(O)c2)cc1O (stereo not drawn)
inactive: outcome [1] | outcome [2] | Potency [3] | outcome [4]

C[C@@H]1C[C@H]2[C@@H]3C[C@H](F)C4=CC(=O)C=C[C@]4(C)[C@@]3(F)[C@@H](O)C[C@]2(C)[C@@]1(O)C(=O)CO
inactive: outcome [1] | outcome [2] | Potency [3] | outcome [4]

OCC(O)CN1CCN(c2ccccc2)CC1 (stereo not drawn)
inactive: outcome [1] | outcome [2] | Potency [3] | outcome [4]

CC(=O)Oc1ccc(C2(c3ccc(OC(C)=O)cc3)C(=O)Nc3ccccc32)cc1
inactive: outcome [1] | outcome [2]
active: Potency [3] 3.55 µM and 3.98 µM

Cc1cccc(Nc2cc(Cl)nc(SCC(=O)O)n2)c1C
inactive: outcome [1] | outcome [2] | Potency [3] | outcome [4]

Cc1cc(CC(=O)O)n(C)c1C(=O)c1ccc(Cl)cc1
inactive: outcome [1] | outcome [2] | Potency [3]

COc1cc(C(=O)N2CCOCC2)cc(OC)c1OC
inactive: outcome [1] | outcome [2] | Potency [3] | outcome [4]

COc1ccc2c(c1)C(=O)N(CCc1ccc(S(=O)(=O)NC(=O)NC3CCCCC3)cc1)C(=O)C2(C)C
inactive: outcome [1] | outcome [2] | Potency [3]

COc1ccc2[nH]c(S(=O)Cc3ncc(C)c(OC)c3C)nc2n1 (stereo not drawn)
inactive: outcome [1] | outcome [2] | Potency [3] | outcome [4]

C[C@@H]1CC[C@@]2(OC1)O[C@H]1C[C@H]3[C@@H]4CC[C@H]5C[C@@H](O)CC[C@]5(C)[C@H]4CC(=O)[C@]3(C)[C@H]1[C@@H]2C
inactive: activity change, negative = inhibition [1] 4.72% [at 4.53 µM] | activity change, negative = inhibition [2] -4.08% [at 4.53 µM] | Potency [3] | outcome [4]

Cc1cc(C(C#N)c2ccc(Cl)cc2)c(Cl)cc1NC(=O)c1cc(I)cc(I)c1O (stereo not drawn)
inactive: outcome [1] | outcome [2] | Potency [3]

CCN(CC)CCNC(=O)c1cc(Cl)c(N)cc1OC
inactive: outcome [1] | outcome [2] | Potency [3] | outcome [4]

c1ccc(CN(CC2=NCCN2)c2ccccc2)cc1
inactive: outcome [1] | outcome [2] | Potency [3] | outcome [4]

CCCCCCCCCCCCCCCC(=O)NCCO
inactive: outcome [1] | outcome [2] | Potency [3] | outcome [4]

O=C(O)[C@@H]1CSCN1
inactive: outcome [1] | outcome [2] | Potency [3]

NCCNCCNCCN
inactive: outcome [1] | outcome [2] | Potency [3] | outcome [4]

CC[C@@]1(c2ccccc2)NC(=O)N(C)C1=O
inactive: outcome [1] | outcome [2] | Potency [3]

O=C(O)c1ccccc1O
inactive: outcome [1] | outcome [2] | Potency [3] | outcome [4]

CCOC(=O)c1ccc(O)cc1
inactive: outcome [1] | outcome [2] | Potency [3] | outcome [4]

CCC(=O)c1ccc(O)cc1
inactive: outcome [1] | outcome [2] | Potency [3]

COc1cc2[nH]c(=O)[nH]c(=O)c2cc1OC
inactive: outcome [1] | outcome [2] | Potency [3]

Nc1nc2c(ncn2CCC(CO)CO)c(=O)[nH]1
inactive: outcome [1] | outcome [2] | Potency [3] | outcome [4]

Cc1ncc([N+](=O)[O-])n1CC(O)CCl (stereo not drawn)
inactive: outcome [1] | outcome [2] | Potency [3]

O=C1O[C@H](CO)[C@@H](O)[C@H](O)[C@H]1O
inactive: outcome [1] | outcome [2] | Potency [3] | outcome [4]

O=C(O)c1ccccc1-c1ccc(C(F)(F)F)cc1
inactive: outcome [1] | outcome [2] | Potency [3]

CCn1cc(C(=O)O)c(=O)c2cnc(N3CCNCC3)nc21
inactive: outcome [1] | outcome [2] | Potency [3]

CCCOC(=O)c1ccccc1
inactive: outcome [1] | outcome [2] | Potency [3] | outcome [4]

COc1ccc(S(=O)(=O)Nc2nnc(CC(C)C)s2)cc1
inactive: outcome [1] | outcome [2] | Potency [3] | outcome [4]

OCC(CO)N[C@H]1C[C@](O)(CO)[C@@H](O)[C@H](O)[C@H]1O
inactive: outcome [1] | outcome [2] | Potency [3] | outcome [4]

CN1CCC[C@@H]1Cc1c[nH]c2ccc(CCS(=O)(=O)c3ccccc3)cc12
inactive: outcome [1] | outcome [2] | Potency [3] | outcome [4]

Cc1c(Cl)cccc1Nc1ccccc1C(=O)O
inactive: outcome [1] | outcome [2] | Potency [3] | outcome [4]

CCCc1c(OCCCCc2nn[nH]n2)ccc(C(C)=O)c1O
inactive: outcome [1] | outcome [2] | Potency [3] | outcome [4]

CCCn1cnc2c1c(=O)n(CCCCC(C)=O)c(=O)n2C
inactive: outcome [1] | outcome [2] | Potency [3] | outcome [4]

Cc1cc2c(cc1S(N)(=O)=O)S(=O)(=O)CCC2
inactive: outcome [1] | outcome [2] | Potency [3] | outcome [4]
